Data as given in the supplement of paper PMC3334620.
The full ranking holds about 33,000 sequences; the median of “E-score (-0.5 to 0.5)” is about -0.01, and the highest 2% start at about 0.26. The full list was thinned out, with the highest values kept by preference.

biological target: Ste12 (UniProt P13574); experiment: PBM E-score (8-mer binding enrichment) (E-score (-0.5 to 0.5)); higher = stronger / more preferred TF binding; settings: protein concentration: 200 nM; construct: GST-DNA-binding domain
Chain of UniProt P13574 (P13574 whole entry, the tested form may be a part): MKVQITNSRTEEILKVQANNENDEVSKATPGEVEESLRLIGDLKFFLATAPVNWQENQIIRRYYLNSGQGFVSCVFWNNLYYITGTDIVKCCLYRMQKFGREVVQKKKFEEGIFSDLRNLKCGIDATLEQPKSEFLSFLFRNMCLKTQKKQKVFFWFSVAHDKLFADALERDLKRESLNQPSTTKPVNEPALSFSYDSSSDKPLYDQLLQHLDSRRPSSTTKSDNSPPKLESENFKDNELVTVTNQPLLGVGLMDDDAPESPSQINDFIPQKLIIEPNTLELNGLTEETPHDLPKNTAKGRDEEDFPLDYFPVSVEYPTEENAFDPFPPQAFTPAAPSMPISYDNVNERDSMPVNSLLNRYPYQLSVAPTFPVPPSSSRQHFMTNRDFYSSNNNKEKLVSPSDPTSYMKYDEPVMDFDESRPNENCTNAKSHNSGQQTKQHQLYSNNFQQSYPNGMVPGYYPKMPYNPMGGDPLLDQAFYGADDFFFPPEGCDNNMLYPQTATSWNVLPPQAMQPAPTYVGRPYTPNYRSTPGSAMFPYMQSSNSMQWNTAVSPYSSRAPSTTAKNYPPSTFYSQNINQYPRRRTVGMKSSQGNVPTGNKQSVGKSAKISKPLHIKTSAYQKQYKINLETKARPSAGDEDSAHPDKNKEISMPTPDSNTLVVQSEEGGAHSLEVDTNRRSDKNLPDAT
Procedure: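 Universal 'all 10-mer' protein binding microarrays (Agilent AMADID 015681) probed with GST-tagged S. cerevisiae TFs (full-length or DBD) made by in vitro transcription/translation (PURExpress), about 100-200 nM. Bound TF was detected with fluorescent anti-GST. Each ungapped 8-mer (which stands for itself and its reverse complement) is scored by the PBM enrichment score (E-score), a modified Wilcoxon-Mann-Whitney statistic from -0.5 to +0.5, computed with the Universal PBM Analysis Suite. Scale: above 0.35 generally sequence-specific binding.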

Sequence	PBM E-score
ACGGCATG	-0.107
CCCGCCGG	0.158
CAGACTTC	-0.0901
AAGCTCAG	-0.179
ACAAAAAC	0.201
CGCTAGTC	-0.27
AAATATAT	0.273
CCAAAAAA	0.251
AACTGAAG	0.158
TGATGAAA	0.258
CGTTTCGA	0.195
ACACTTCC	-0.0741
ACCGTGCT	-0.08
GTGTGAAA	0.307
AACGATTC	-0.0106
AAAAGGAA	0.188
GTTTGACA	0.0294
ACTTTTAC	0.263
TCAGTGCA	0.0371
ACAAAAAT	0.288
CTTACAAA	0.143
TACACGTA	-0.00219
TACTGGAA	0.182
AACATAAA	0.249
AACGTCCG	-0.102
GAATTAAC	0.00892

Sequence	PBM E-score
CCGCGCGG	0.321
TCTTGACA	-0.0432
CTACCTTA	-0.00289
AGTATAAA	0.228
AAGACCTA	-0.0739
TCTCTCAA	0.0783
CCGAAAAC	0.0124
ATGTTACC	0.175
AACATAGA	0.287
GAAAGAAC	-0.00643
ACAAACCA	0.00217
AATGAAAG	0.0381
CTAACCAA	0.186
AACTCCGC	-0.0808
ATAACGAA	0.0476
AAAATTTA	0.085
CAACTTTA	0.161
ACAAGAAT	0.137
ATAGTCTC	0.132
GACTACTC	-0.0788
TAATTGAA	0.0688
GAAACAAC	0.334
GTTTTTCA	0.217
CAATCCGG	0.273
GCGCTTCC	-0.0472
CGTTACAA	0.314

Sequence	PBM E-score
CTAAATAA	0.0819
ACTGTTTG	0.188
TCTTCTCA	0.019
TGTTGTAA	0.28
AAATTGAA	0.185
AGGCTTCG	-0.158
TATGGTCA	-0.0454
GGTGGGTA	0.0601
AAACACGC	0.288
CATGTAAA	0.027
AAAAATAT	0.339
TGTTTAAA	0.26
TTAACGAA	0.262
GCTGAAGC	-0.0602
CAAACGCG	0.292
ATCGCACA	0.0146
TATGGAAA	0.292
TATGAAAA	0.152
ACCATAAA	0.278
CAAACTAC	0.0311
TATTAACA	0.164
AAATCCGG	0.0201
ACGTAAAA	0.161
AAAACCTC	0.207
TAAAAACA	0.223
AAACCCAA	0.349

Sequence	PBM E-score
AAGCAGTG	0.0293
AAAATCTC	0.119
TCAAAACA	0.209
CACGAAAG	0.095
AAGTGGGC	-0.0304
AATTTTCG	0.128
ACCTTATG	0.0329
CGTAGCAA	0.00941
CGCCAACA	-0.0261
CCTATTCC	0.0843
ATCTCAAT	0.0795
GCTTCCAC	-0.11
GGGCATAA	0.218
GTTTTATA	0.399
ACAACATC	-0.0874
CCTGTTTA	0.0871
CGCGCGGC	0.306
CAAACCGA	0.0295
CAAACCTA	0.0393
TCCTGAAA	0.25
GAATAAGC	-0.0403
GTATCGTA	0.0508
AAACATGG	0.206
AAACATAA	0.306
TCCGACGA	-0.109
AAAACACC	0.213

Sequence	PBM E-score
CAACGATA	0.0594
CCGGTTTC	0.298
AATTAGGC	0.179
GGTCACAA	-0.022
AGGGTGGA	-0.218
CACACCAA	0.115
ATTTATTG	0.0911
CCCCGCCG	0.242
CCAACGCG	-0.107
GTAGATCA	0.023
CCTGTCGA	-0.122
CGTCCTAC	-0.0953
ACATTTAA	0.32
TTATCGAA	0.196
TAAAAAGA	0.248
ATGTATCC	0.0246
ACTCTGAT	0.146
AGCTGTTG	-0.0338
GATTAATA	0.246
CGTGGAAA	0.19
ATACCTCA	0.0605
GACATTGA	0.051
AAATGATC	-0.0582
CCCGCACA	0.023
GAAAAAAC	0.174
CGGCTGGC	-0.117

Sequence	PBM E-score
CCCGCCCG	0.233
CCCTGAGG	-0.213
CTGTTTGA	0.308
CTTAGGGA	-0.316
GCACATCA	-0.00042
ATGGACCG	-0.00313
CCGTTTAA	0.135
CGGGCGTA	-0.0442
ACCTGCCA	-0.121
CGGGTTTA	0.304
CGTAAAGA	-0.0705
GATGAACA	0.00898
AACAACTA	-0.00598
CTGTAACA	0.268
AAGAAGAG	-0.00818
TATGAAGA	0.0389
ATTTGAGA	0.126
AACTTTAA	0.279
AATAATAA	0.308
AAGCCCCA	-0.237
ACTAGAAT	0.277
AAGAAACA	0.285
ACGGCAAG	0.0378
ACGAAACC	0.242
ACGAAACT	0.127
AAACTTTA	0.294

Sequence	PBM E-score
CCGAAACG	0.152
GTGTTCCA	0.141
TATATAAA	0.267
CTCCCATA	-0.0685
CGGTGGAC	-0.157
GATTTCAA	0.159
AAGGGAGT	-0.232
GCGTAAAA	0.163
CGGTAAAA	0.198
CAAATATA	0.0746
AGACAGCT	-0.111
CTCGCACC	-0.103
CCTGAAAA	0.0508
CCGCCCGG	-0.0452
ACGTTTCT	0.064
GATCAAAA	0.194
GAACCCAA	-0.0682
GTATTTCA	0.1
TTCCAAAA	0.277
AAACCGCC	0.212
ATCACTAC	-0.117
